Broadly, the Inhibition is the drop in the measured response relative to a control, in per cent.

This note sets out measurements from ChEMBL document CHEMBL4513146, “CO-ADD screening of Karazin Kharkiv National University (Ukraine) compounds”.

One experiment relates to Staphylococcus aureus. Conditions: Concentration 32 ug.mL-1;; ASSAY_TEST Inhibition of Bacterial Growth; detection method Absorption (OD600); MEDIA CAMHB; plate type 384well; NBS; CORNING #3640; time 18 hr.
A further experiment deals with Escherichia coli. Conditions: Concentration 32 ug.mL-1;; ASSAY_TEST Inhibition of Bacterial Growth; detection method Absorption (OD600); MEDIA CAMHB; plate type 384well; NBS; CORNING #3640; time 18 hr.

Results with a measured potency or affinity are listed apart.

On to `CC(C)Sc1ccc2nn(CC(=O)Nc3ccccc3F)c(=O)n2n1`, for which the results for the Inhibition with Staphylococcus aureus and with Escherichia coli were -5.65% and 3.66%, respectively.
On to `O=C(Cn1nc2nc(Nc3ccc(F)cc3)ccn2c1=O)N1CCCC1`, for which the Inhibition is given as -4.71% with Staphylococcus aureus and -12.03% in the experiment with Escherichia coli.
Consider `CCc1nnc2c(S(=O)(=O)N(Cc3cccc(Cl)c3)c3ccccc3)cccn12`, for which the figures for the Inhibition with Staphylococcus aureus and with Escherichia coli were 4.22% and -6.56%, respectively.
In the case of `O=C(Cn1nc2c(=O)n(-c3ccc(Br)cc3)ccn2c1=O)Nc1cc(F)ccc1F`, the Inhibition amounted to 4.89% in the experiment with Staphylococcus aureus and 0.34% with Escherichia coli.
Consider `N#Cc1cccc(NC(=O)CSc2nnc3c4cc(-c5ccccc5)nn4ccn23)c1`, for which the results for the Inhibition with Staphylococcus aureus and in the experiment on Escherichia coli were 2.79% and -3.47%, respectively.
The matching figures for `COc1ccc(N2CCN(C(=O)Cn3nc4ccc(-c5ccccc5)nn4c3=O)CC2)cc1`: 15.35% and 1.42%.
The like results for `CCc1nnc2ccc(S(=O)(=O)N(Cc3ccc(OC)c(F)c3)c3ccccc3)cn12` were, in that order, -14.1% and -2.03%.
The like results for `CC(C)NC(=O)Cn1nc2nc(Nc3ccc(F)cc3)ccn2c1=O` were, in that order, 8.74% and -2.64%.
In the case of `O=c1c2nn(Cc3cccc([N+](=O)[O-])c3)c(=O)n2ccn1-c1ccccc1`, the Inhibition in the experiment with Staphylococcus aureus is -0.55%; in the experiment on Escherichia coli it was -2.06%.
The matching figures for `CCOC(=O)c1ccc(NC(=O)CSc2nc3ccccc3n3c(C(C)C)nnc23)cc1`: -3.17% and -9.79%.
The like results for `COc1ccc(NC(=O)Cn2nc3c(SCc4ccc(Cl)cc4)nccn3c2=O)cc1OC` were, in that order, 6.14% and -6.36%.
The like results for `Cc1cccc(C)c1NC(=O)CSc1nnc2c3cc(-c4ccc(F)cc4)nn3ccn12` were, in that order, -13.2% and -12.65%.
On to `Cc1oc(-c2cccc(Cl)c2)nc1CSc1nc2ccccc2n2c(C(C)C)nnc12`, for which the Inhibition is recorded as 3.52% in the experiment on Staphylococcus aureus and -2.96% with Escherichia coli.
As to `Cc1cc(C)cc(Nc2nc(C)cc3nn(CC(=O)NCc4ccco4)c(=O)n23)c1`, the Inhibition is on record as 4.89% in the experiment with Staphylococcus aureus and -6.71% in the experiment with Escherichia coli.
On to `COc1ccc(CNC(=O)Cn2nc3c(N4CCN(c5ccccc5)CC4)nccn3c2=O)cc1`, for which the Inhibition was determined as 21.01% in the experiment with Staphylococcus aureus and 2.9% in the experiment on Escherichia coli.
In the case of `O=c1c2nn(Cc3ccccc3Cl)c(=O)n2ccn1-c1ccccc1`, the Inhibition with Staphylococcus aureus was -1.67%; in the experiment on Escherichia coli it was -5.84%.
For `Cc1cc(C)cc(N(Cc2ccc(Cl)cc2)S(=O)(=O)c2cccn3c(C)nnc23)c1`, the values for the Inhibition in the experiment with Staphylococcus aureus and in the experiment with Escherichia coli were 9.89% and -11.68%, respectively.
As for `Cc1cc(C)cc(NC(=O)Cn2nc3ccc(-c4ccc(C)c(C)c4)nn3c2=O)c1`, the figures for the Inhibition in the experiment with Staphylococcus aureus and in the experiment with Escherichia coli were 1.36% and -7.85%, respectively.
Take `O=C(Cn1nc2ccc(SCc3ccc(Cl)cc3)nn2c1=O)Nc1ccc2c(c1)CCC2`: the Inhibition is recorded as 2.54% in the experiment with Staphylococcus aureus and -5.73% in the experiment with Escherichia coli.
For the molecule `CCOc1ccc(-n2ccn3c(SCC(=O)c4ccccc4)nnc3c2=O)cc1`, the Inhibition in the experiment with Staphylococcus aureus was 6.87%; with Escherichia coli, 1.63%.
Take `CSc1ccc(CNC(=O)CCc2nnc3c(N4CCCCC4)nc4ccccc4n23)cc1`: the Inhibition in the experiment on Staphylococcus aureus is given as 14.53%; with Escherichia coli, 2%.
Consider `Cc1ccc(NC(=O)Cn2c(=O)c3nnc(C(C)C)n3c3ccccc32)cc1C`, for which the results for the Inhibition in the experiment with Staphylococcus aureus and in the experiment on Escherichia coli were 7.95% and 6.48%, respectively.
Consider `CC1CCN(C(=O)Cn2nc3n(Cc4ccco4)c(=O)c4sccc4n3c2=O)CC1`, for which the Inhibition with Staphylococcus aureus is recorded as 1.87%; with Escherichia coli, -2.27%.
The matching figures for `Cc1cc2nn(CC(=O)Nc3ccc4c(c3)OCCO4)c(=O)n2c(Nc2ccccc2C)n1`: 9.51% and -1.19%.
As for `O=C(Cn1nc2nc(Nc3ccc(F)cc3)ccn2c1=O)N1CCOCC1`, the Inhibition in the experiment on Staphylococcus aureus is listed as 9.39%; in the experiment with Escherichia coli, -3.26%.
For the molecule `Cc1cccc(CN(c2ccccc2)S(=O)(=O)c2cccn3c(C)nnc23)c1`, the Inhibition is recorded as 5.16% in the experiment on Staphylococcus aureus and -11.12% with Escherichia coli.
Take `Cc1cc(C)c(NC(=O)Cn2nc3c(Sc4cccc(F)c4)nccn3c2=O)c(C)c1`: the Inhibition with Staphylococcus aureus was 9.93%; in the experiment on Escherichia coli, -1.39%.
Turning to `COc1cc(OC)c(NC(=O)Cn2nc3c(Oc4ccc(C)cc4)nccn3c2=O)cc1Cl`, the Inhibition in the experiment with Staphylococcus aureus is 4.71%; with Escherichia coli it was -4.58%.
As for `Cc1cccc(Oc2nc3ccccc3n3c(=O)n(CC(=O)NCc4ccco4)nc23)c1C`, the Inhibition was 3.87% in the experiment with Staphylococcus aureus and -6.2% in the experiment on Escherichia coli.
The like results for `Cc1cccc(NC(=O)Cn2nc3c(SC4CCCCC4)nccn3c2=O)c1C` were, in that order, 2.67% and 2.06%.
In the case of `CC(C)CCn1c(=O)c2sccc2n2c(=O)n(Cc3c(F)cccc3Cl)nc12`, the Inhibition was 13.63% in the experiment with Staphylococcus aureus and 0.76% in the experiment with Escherichia coli.
The like results for `CCc1ccccc1Sc1nccn2c(=O)n(CC(=O)Nc3cc(C)ccc3C)nc12` were, in that order, 15.04% and 0.5%.
The like results for `Cc1ccc(-c2cc3c4nn(CC(=O)Nc5ccc(Br)cc5)c(=O)n4ccn3n2)cc1C` were, in that order, 0.82% and -8.3%.
